Measured values taken from PubChem BioAssay (Tox21).
Several values for one entry are separate records, joined by “and”; a condition that tells them apart may be missing. Equal values may be shown once. Inconclusive results are not listed. Where a call stands in place of a potency, no number is given. Some compounds were tested as several samples or in several runs, with calls that do not always agree. Activity calls are given as the source filed them. Unless noted, the call rests on the fitted dose curve; in most records, active means well fitted curve in the direction sought with a large enough effect in the repeat runs; inconclusive means weak or mixed curves; inactive means no such curve, though single readings can be large; an effect the other way counts as inactive or inconclusive.

Assays:
[1] = qHTS assay to identify small molecule agonists of the RXR signaling pathway - cell viability counter screen (AID 1159529); further: nearly all actives have a fitted effect of over 50% in size
Outline: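 HEK 293T RXRa-bla cells, 2% CS-FBS; 5 h settle; cpd 16 h 37 C, 5% CO2; CellTiter-Glo 30 min RT, luminescence. Tetraoctyl ammonium bromide as positive control.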

[2] = qHTS assay to identify small molecule antagonists of the retinoid acid receptor (RAR) signaling pathway - cell viability counter screen (AID 1159551); further: nearly all actives have a fitted effect of over 35% in size
Outline: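 Viability of C3RL4 cells is quantified from ATP by luminescence after 6 h treatment at 37 C with compounds and 1 uM retinol.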

[3] = qHTS assay to identify small molecule antagonists of the retinoic acid receptor (RAR) signaling pathway (AID 1159552; further: nearly all actives have a fitted effect of over 50% in size)
Outline: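 Cells of the C3RL4 line were seeded, incubated overnight, then dosed with compounds in DMSO followed immediately by retinol (1 uM final). Six hours later luciferase detection reagent went in; signal was measured after 30 min at RT.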

[4] = qHTS assay to identify small molecule antagonists of the estrogen related receptor (ERR) signaling pathway from Tox21 library - cell viability counter screen (AID 1224834); further: nearly all actives have a fitted effect of over 30% in size
Outline: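 In this quantitative HTS format, ERR cells receive compounds in DMSO and are incubated for 17.5 h at 37 C. Live-cell protease activity is then detected with CellTiter-Fluor.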

[5] = target: Luciferin 4-monooxygenase (Photinus pyralis) (UniProt P08659); assay: qHTS assay to identify small molecule inhibitors of firefly luciferase (AID 1224835); further: nearly all actives have a fitted effect of over 25% in size
Outline: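 Quantitative HTS format; KM concentrations of both substrates. Purified P. pyralis FLuc activity quantified from luminescence images.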

[6] = qHTS assay to identify small molecule agonists of the constitutive androstane receptor (CAR) signaling pathway - cell viability counter screen (AID 1224836); further: nearly all actives have a fitted effect of over 45% in size
Outline: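 HepG2-CYP2B6-hCAR, 2500 cells/well, 4 h pre-incubation; cpd 15 conc + PK11195 0.75 uM final; 23 h, 37 C/5% CO2; CellTiter-Fluor, fluorescence.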

[7] = qHTS assay to identify small molecule antagonists of the constitutive androstane receptor (CAR) signaling pathway - cell viability counter screen (AID 1224837); further: nearly all actives have a fitted effect of over 45% in size
Outline: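 In quantitative HTS format, compounds at 15 concentrations were applied to HepG2 cells double-transfected with hCAR and CYP2B6-2.2kb under 50 nM CITCO stimulation; live-cell protease activity was read after 23 hr via CellTiter-Fluor.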

[8] = qHTS assay to identify small molecule antagonists of the estrogen related receptor signaling pathway with the pleiotropic PPARgamma coactivator (PGC) from Tox21 10K library - cell viability counter screen (AID 1224840; active means well fitted cell-killing curve with a large enough effect in the repeat runs, not every such curve was filed as active; further: nearly all actives have a fitted effect of over 40% in size)
Outline: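 Viability counter screen, PGC/ERR cells: 17.5 h compound exposure at 37 C, CellTiter-Fluor fluorescence endpoint.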

[9] = target: Thyrotropin receptor (Homo sapiens) (UniProt P16473); assay: qHTS assay to identify small molecule agonists of the thyroid stimulating hormone receptor (TSHR) signaling pathway (AID 1224843; calls by dose curve; further: nearly all actives have a fitted effect of over 45% in size)
Outline: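 Using 15 concentrations per compound in triplicate, cAMP production was monitored in TSHR-HEK293 cells after 30 min compound incubation at RT; HTRF reagents followed, with fluorescence intensity recorded after 1 h.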

[10] = qHTS assay to identify small molecule agonists of the retinoic acid receptor (RAR) signaling pathway (AID 1159553)
Outline: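 Compounds dissolved in DMSO were pinned onto C3RL4 cells seeded the previous day, and plates were held 6 hr at 37 C. RARE-driven luciferase output was then read by luminescence.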

[11] = target: Nuclear receptor subfamily 1 group I member 3 (Homo sapiens) (UniProt Q14994); assay: qHTS assay to identify small molecule antagonists of the constitutive androstane receptor (CAR) signaling pathway (AID 1224838); further: nearly all actives have a fitted effect of over 40% in size
Outline: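 CITCO-stimulated (50 nM final) HepG2 cells stably transfected with hCAR and CYP2B6-2.2kb luciferase were exposed to compounds at 15 concentrations for 24 h at 37 C/5% CO2. A luciferase reagent was added and luminescence recorded after 30 min.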

[12] = target: Nuclear receptor subfamily 1 group I member 3 (Homo sapiens) (UniProt Q14994); assay: qHTS assay to identify small molecule agonists of the constitutive androstane receptor (CAR) signaling pathway (AID 1224839); further: nearly all actives have a fitted effect of over 15% in size
Outline: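 HepG2-CYP2B6-hCAR cells, 2500/well, 4 h pre-incubation; compounds 15 conc.; PK11195 0.75 uM final; 24 h, 37 C/5% CO2; ONE-Glo luciferase read.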

[13] = qHTS assay to identify small molecule antagonists of the estrogen related receptor signaling pathway with the pleiotropic PPARgamma coactivator (PGC) from Tox21 10K library (AID 1224841; call rule not given here; further: actives are mostly falling curves and most rising ones were filed inactive; nearly all actives have a fitted effect of over 50% in size)
Outline: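 In the PGC/ERR line, DMSO solutions of test chemicals are pin-delivered to 2,000 cells/well six hours after dispensing. Following eighteen hours' incubation, One-Glo reagent is added and luminescence recorded.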

[14] = qHTS assay to identify small molecule agonists of the estrogen related receptor signaling pathway with the pleiotropic PPARgamma coactivator (PGC) from Tox21 10K library (AID 1224842); further: nearly all actives have a fitted effect of over 15% in size
Outline: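 PGC/ERR reporter cells (NTP line) were seeded 2,000 per well, rested 6 h at 37 C/5% CO2, then pin-dosed with compounds in DMSO for 18 h at 37 C; luciferase read by One-Glo luminescence after 30 min at room temperature.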

[15] = qHTS assay to identify small molecule antagonists of the estrogen related receptor signaling pathway with the pleiotropic PPARgamma coactivator (PGC) cell viability counter screen (AID 1224822)
Outline: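 Viable cell signal (CellTiter-Fluor, 30 min, 37 C/5% CO2) was measured in PGC/ERR cells after a 17.5 h compound incubation.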
Potency means the concentration at half of the fitted maximal effect.

Sequence of Luciferin 4-monooxygenase (Photinus pyralis) (P08659 whole entry, looked up): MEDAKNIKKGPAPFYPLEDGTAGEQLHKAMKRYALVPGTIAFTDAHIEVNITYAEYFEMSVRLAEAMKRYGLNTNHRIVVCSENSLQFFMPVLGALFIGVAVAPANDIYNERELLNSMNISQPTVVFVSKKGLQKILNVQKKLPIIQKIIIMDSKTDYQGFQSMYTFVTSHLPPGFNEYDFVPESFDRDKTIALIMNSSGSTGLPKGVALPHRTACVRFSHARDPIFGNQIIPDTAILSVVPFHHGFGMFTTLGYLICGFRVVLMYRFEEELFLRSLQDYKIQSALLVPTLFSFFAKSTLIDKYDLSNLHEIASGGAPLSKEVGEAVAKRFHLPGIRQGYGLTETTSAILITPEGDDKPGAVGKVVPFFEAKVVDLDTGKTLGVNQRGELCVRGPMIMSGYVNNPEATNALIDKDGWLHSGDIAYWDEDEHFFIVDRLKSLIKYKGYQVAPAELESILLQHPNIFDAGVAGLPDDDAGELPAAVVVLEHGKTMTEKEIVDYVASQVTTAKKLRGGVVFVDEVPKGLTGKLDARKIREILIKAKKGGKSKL
Sequence of Nuclear receptor subfamily 1 group I member 3 (Homo sapiens) (Q14994 whole entry, looked up): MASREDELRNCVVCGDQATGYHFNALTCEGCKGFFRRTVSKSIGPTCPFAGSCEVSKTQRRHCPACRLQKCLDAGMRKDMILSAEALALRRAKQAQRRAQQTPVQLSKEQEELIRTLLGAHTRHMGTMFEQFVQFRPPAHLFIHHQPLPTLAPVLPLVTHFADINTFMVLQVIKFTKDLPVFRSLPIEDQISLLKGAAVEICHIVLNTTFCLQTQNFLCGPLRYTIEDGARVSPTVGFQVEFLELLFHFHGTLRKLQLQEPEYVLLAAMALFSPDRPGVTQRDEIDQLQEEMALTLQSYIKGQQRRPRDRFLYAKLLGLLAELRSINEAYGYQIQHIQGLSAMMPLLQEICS
Sequence of Thyrotropin receptor (Homo sapiens) (P16473 whole entry, looked up): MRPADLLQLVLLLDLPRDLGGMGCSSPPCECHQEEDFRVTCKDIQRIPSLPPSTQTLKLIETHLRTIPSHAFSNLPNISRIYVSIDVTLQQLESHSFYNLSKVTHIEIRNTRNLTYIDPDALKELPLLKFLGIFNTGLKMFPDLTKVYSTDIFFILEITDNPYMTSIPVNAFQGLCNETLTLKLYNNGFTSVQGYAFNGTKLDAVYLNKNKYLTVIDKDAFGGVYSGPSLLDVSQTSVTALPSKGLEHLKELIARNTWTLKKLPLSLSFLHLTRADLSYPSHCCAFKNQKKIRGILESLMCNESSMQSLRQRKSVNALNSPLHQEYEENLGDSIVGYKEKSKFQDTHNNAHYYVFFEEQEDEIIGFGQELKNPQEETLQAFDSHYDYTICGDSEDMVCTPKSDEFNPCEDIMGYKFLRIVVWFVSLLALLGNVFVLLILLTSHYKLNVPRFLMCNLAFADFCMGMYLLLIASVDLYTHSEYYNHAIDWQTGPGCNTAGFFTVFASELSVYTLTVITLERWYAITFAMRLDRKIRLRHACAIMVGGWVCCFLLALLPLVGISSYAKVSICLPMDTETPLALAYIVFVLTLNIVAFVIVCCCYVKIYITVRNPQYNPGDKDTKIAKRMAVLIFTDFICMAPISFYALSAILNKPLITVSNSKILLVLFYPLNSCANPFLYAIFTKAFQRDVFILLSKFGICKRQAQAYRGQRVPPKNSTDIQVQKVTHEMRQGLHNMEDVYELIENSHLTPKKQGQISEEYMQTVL

SMILES	Potency [1]	Potency [2]	Potency [3]	Potency [4]	Potency [5]	Potency [6]	Potency [7]	Potency [8]	Potency [9]	Potency [10]	Potency [11]	Potency [12]	Potency [13]	Potency [14]	Potency [15]
COS(=O)(=O)c1ccc(C)cc1	inactive	inactive	inactive	inactive	inactive	inactive	inactive	inactive	inactive						
CC(C)(C)OO	inactive	inactive	inactive	inactive	inactive	inactive	inactive	inactive	inactive	inactive	inactive	inactive			
COc1ccc([N+](=O)[O-])cc1O	inactive	inactive	inactive	inactive	inactive	inactive	inactive	inactive	inactive						
N#CCCSCCC#N	inactive	inactive	inactive	inactive		inactive	inactive	inactive	inactive	inactive	inactive				
CCCCCCCCCCCCCN1CC(C)OC(C)C1 (stereo not given)	inactive	inactive	inactive	inactive	inactive	inactive	inactive	inactive	inactive	inactive					
CCSC(C)CC1CC(=O)C(/C(CC)=N/OC/C=C/Cl)=C(O)C1 (stereo not given)	inactive	inactive	inactive	inactive	inactive	inactive	inactive	inactive	inactive				2.11 µM (active)	inactive	
BrC(Br)Br	inactive	inactive	inactive	inactive		inactive	inactive	inactive	inactive	inactive	inactive		inactive	inactive	
C[C@]12CC[C@H]3[C@@H](CCC4=CC(=O)CC[C@@]43C)[C@@H]1CC[C@@H]2O	inactive	inactive	48.2 µM (active)	inactive	inactive	inactive	inactive	inactive		inactive	inactive	inactive			
COC12CC[C@@]3(C[C@@H]1C(C)(O)C(C)(C)C)[C@H]1Cc4ccc(O)c5c4[C@@]3(CCN1CC1CC1)[C@H]2O5 (stereo not given in full)	21.7 µM (active)	60.7 µM (active)	54.1 µM (active)	27.1 µM (active)	inactive	43 µM (active)	54.1 µM (active)	43 µM (active)	inactive		48.2 µM (active)	inactive	60.7 µM (active)	inactive	
C[C@H]1CC[C@@H]2[C@@H](C)[C@H]3[C@H](C[C@H]4[C@@H]5CC=C6CC(O[C@@H]7O[C@H](CO)[C@H](O)[C@H](O[C@@H]8O[C@H](CO)[C@@H](O)[C@H](O)[C@H]8O)[C@H]7O[C@H]7O[C@@H](C)[C@H](O)[C@@H](O)[C@H]7O)CC[C@]6(C)[C@H]5CC[C@]34C)N2C1 (stereo not given in full)	14.3 µM (active)	25.1 µM (active)	28.2 µM (active)	22.4 µM (active)	inactive	22.4 µM (active)	22.4 µM (active)	22.4 µM (active)		inactive	22.4 µM (active)		inactive		
CCCCCCCCCBr	inactive	inactive	inactive	inactive		inactive	inactive	inactive	inactive	inactive	inactive	inactive			
CCC[CH2][Sn]([CH2]CCC)([CH2]CCC)[O]C(=O)c1ccccc1	1.23 µM (active)	4.86 µM (active)	0.686 µM (active)	2.17 µM (active)	35.6 µM (active)	0.77 µM (active)	1.22 µM (active)	1.22 µM (active)	inactive					inactive	
Cn1cc(C2=C(c3cn(C4CCN(Cc5ccccn5)CC4)c4ccccc34)C(=O)NC2=O)c2ccccc21	inactive	inactive	inactive	11.9 µM (active)	inactive		inactive	inactive	inactive	inactive				inactive	
CCOP(=S)(OCC)SCS(=O)(=O)C(C)(C)C	inactive	inactive	inactive	inactive	inactive	inactive	inactive	inactive	inactive		inactive				
COc1ccc(OC)c(CC(C)N)c1 (stereo not given)	inactive	inactive	inactive	inactive	inactive	inactive	inactive	inactive	inactive	inactive	inactive	inactive			
CC(=O)Nc1ccc2c(c1)Cc1ccccc1-2	inactive	inactive	inactive		28.7 µM (active)	inactive	inactive	inactive		6.21 µM (active)	inactive	31.1 µM (active)			
CCCN(CCC)CCc1c[nH]c2ccccc12	inactive	inactive	inactive				inactive	inactive	inactive	inactive	inactive				
CCOP(=S)(OCC)SCS(=O)(=O)CC	inactive	inactive	inactive	inactive	inactive	inactive	inactive	inactive	inactive		inactive	inactive		inactive	
CCOC(=O)c1ccccc1S(=O)(=O)NC(=O)Nc1nc(Cl)cc(OC)n1	inactive	inactive	inactive	inactive	inactive	inactive	inactive	inactive	inactive		inactive	inactive			

SMILES	Potency [1]	Potency [2]	Potency [3]	Potency [4]	Potency [5]	Potency [6]	Potency [7]	Potency [8]	Potency [9]	Potency [10]	Potency [11]	Potency [12]	Potency [13]	Potency [14]	Potency [15]
N#CC(Cl)Cl	inactive	inactive	inactive	inactive	inactive	inactive	inactive	inactive	inactive	47.3 µM (active)				inactive	
ClC1=C(Cl)C2(Cl)C3C(Cl)C=CC3C1(Cl)C2(Cl)Cl (stereo not given)	34.7 µM (active)	inactive	inactive	68.6 µM (active)	inactive	inactive	inactive	inactive	7.73 µM (active) and 15.4 µM (active)	inactive	inactive				
Oc1ccc(C2(c3ccc(O)cc3)CCCCC2)cc1	36.8 µM (active)	inactive	41 µM (active)	57.9 µM (active)	inactive										
Clc1ccc(Oc2ccccc2)cc1	inactive	inactive	inactive	inactive	inactive	inactive	inactive	inactive			inactive	inactive			
N#CCc1ccc(Cl)cc1	inactive	inactive	inactive	inactive	inactive	inactive	inactive	inactive					inactive	inactive	
Cl/C=C\CCl	inactive	inactive	inactive	inactive		inactive	inactive	inactive	inactive		inactive	inactive	inactive	inactive	
Oc1ccc2ccc3cccc4ccc1c2c34	49 µM (active)	inactive	inactive	inactive		inactive	inactive	inactive	inactive		inactive	61.1 µM (active)			
CC(C)CCCCCOC(=O)c1ccccc1C(=O)OCCCCCC(C)C	inactive	inactive	inactive		inactive	inactive	inactive	inactive	inactive	inactive	inactive	inactive			
CCCCCCCCCCBr	inactive	inactive	inactive	inactive	inactive	inactive	inactive	inactive					inactive	inactive	
c1ccc2c(c1)[nH]c1cnccc12	inactive	inactive	inactive	inactive	inactive	inactive	inactive	inactive	inactive	inactive	inactive	inactive			
O=C(O)C1C2CCC(O2)C1C(=O)O (stereo not given)	inactive	inactive	inactive		inactive			inactive	inactive	inactive	49.2 µM (active) and 44.5 µM (active)	inactive	inactive	55.1 µM (active) and 19.9 µM (active)	
FC(Cl)(Cl)Cl	inactive	inactive	inactive	inactive	inactive		inactive	inactive	inactive	inactive					
CC(=O)OC1(c2ccccc2)CCN(CCc2ccccc2)CC1	inactive	inactive	inactive		inactive			inactive	inactive	inactive	8.84 µM (active)				
O=c1[nH]c2ccccc2n1CCCN1CCC(n2c(=O)[nH]c3cc(Cl)ccc32)CC1	16.9 µM (active)	inactive	inactive	29.8 µM (active)					inactive	inactive	inactive	inactive			23.7 µM (active)
Clc1ccc(C(Cl)(Cl)Cl)c(Cl)c1	19.6 µM (active)	inactive	inactive			inactive	inactive	inactive	inactive	inactive	inactive	inactive	61.6 µM (active)	inactive	
CC(C)CC(C)(c1ccc(O)cc1)c1ccc(O)cc1	55.1 µM (active) and 49 µM (active)	inactive	inactive	48.7 µM (active)	inactive				48.7 µM (active) and inactive	inactive	2.44 µM (active)	6.87 µM (active) and 2.17 µM (active)	54.6 µM (active)	inactive	
CCOP(=S)(OCC)OC(Cl)C(Cl)(Cl)Cl (stereo not given)	inactive	inactive	inactive	inactive		inactive	inactive	inactive	inactive	inactive	inactive		inactive	inactive	
CCOC(=O)C1(c2ccccc2)CCN(CCC(C#N)(c2ccccc2)c2ccccc2)CC1	inactive	inactive	inactive	inactive	inactive		inactive	inactive	inactive	inactive	inactive				
CCCCOP(=O)(CCCC)OCCCC	inactive	inactive	inactive	inactive		inactive	inactive	inactive			inactive			inactive	
